# Measurements published in PubChem BioAssay (NCATS).
# Several values for one entry are separate records, joined by “and”; a condition that tells them apart may be missing. Equal entries are not always repeated. Inconclusive results are not listed. Entries that show only a call come without a potency. Activity calls are given as the source filed them. Unless noted, the call rests on the fitted dose curve; in most records, active means well fitted curve in the direction sought with a large enough effect; inconclusive means small, poorly fitted or top-dose-only effect, or another doubt; inactive means no such curve, though single readings can be large; an effect the other way counts as inactive or inconclusive.
# Legend:
# [1] = target: Luciferin 4-monooxygenase (Photinus pyralis) (UniProt P08659); assay: Biochemical firefly luciferase enzyme assay for NPC (AID 624030);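 further: purified P. pyralis luciferase at 10 nM with luciferin and ATP substrate; nearly all actives have a fitted effect of over 70% in size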
# Chain of Luciferin 4-monooxygenase (Photinus pyralis) (P08659 whole entry, looked up): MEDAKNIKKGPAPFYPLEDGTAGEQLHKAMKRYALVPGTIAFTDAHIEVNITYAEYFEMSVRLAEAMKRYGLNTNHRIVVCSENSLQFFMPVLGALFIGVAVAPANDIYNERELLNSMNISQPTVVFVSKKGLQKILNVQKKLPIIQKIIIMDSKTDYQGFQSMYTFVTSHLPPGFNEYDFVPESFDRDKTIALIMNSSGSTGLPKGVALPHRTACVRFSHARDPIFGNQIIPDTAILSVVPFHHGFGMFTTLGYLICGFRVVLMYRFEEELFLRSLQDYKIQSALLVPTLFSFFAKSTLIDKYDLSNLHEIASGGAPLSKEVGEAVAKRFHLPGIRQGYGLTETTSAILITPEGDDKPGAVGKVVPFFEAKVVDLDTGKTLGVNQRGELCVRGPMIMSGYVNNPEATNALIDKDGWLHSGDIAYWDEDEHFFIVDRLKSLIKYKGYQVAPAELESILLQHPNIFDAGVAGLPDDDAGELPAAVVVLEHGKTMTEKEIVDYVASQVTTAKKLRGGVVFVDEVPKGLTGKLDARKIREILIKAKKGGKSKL
# In short: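 Counter-screen for direct inhibition of the luciferase enzyme by approved-drug library compounds, run at 10 nM enzyme in 50 mM Tris acetate (final). Luminescence was read within 5 min of enzyme-buffer addition and normalized to PTC124 versus DMSO (0%).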
# [2] = S16 Schwann cell viability assay (CellTiter-Glo assay) (AID 624031); further: nearly all actives have a fitted effect of over 70% in size; further: potency means the concentration at half of the fitted maximal effect
# In short: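 Native S16 rat Schwann cells, 500-750 cells/well in DMEM with 10% FBS, dosed with compound after overnight culture and incubated 24h at 37 degree Celsius/5% CO2. Viability by CellTiter-Glo luminescence; % activity normalized to no-cell wells and DMSO-treated cells.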
# [3] = qHTS assay for small molecule activators of the p53 signaling pathway (AID 651743; active means well fitted activation curve with a large enough effect in the signal ratio, not every such curve was filed as active; the % refers to the signal ratio); conditions: HCT-116 p53RE-bla, beta-lactamase FRET ratio, 16 h; activation: stronger effect = higher value
# In short: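 Agonist-mode quantitative HTS in HCT-116 cells carrying a p53-response-element beta-lactamase reporter; 16 h compound treatment at 37 C, then FRET substrate loading for 2 h at room temperature and fluorescence read.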
# [4] = qHTS assay for small molecule activators of the nuclear factor-kappa B (NF-kB) signaling pathway (AID 651749; active means well fitted activation curve with a large enough effect in the signal ratio; the % refers to the signal ratio); conditions: NF-kB-bla ME-180 cells, beta-lactamase FRET ratio, 16 h; stronger effect = higher value
# In short: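 Human ME-180 cervical cells with an NF-kB-bla construct; compounds added via 23 nL pin transfer, DMSO as vehicle; incubation 16 hr. Reporter activity measured by FRET disruption.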
# [5] = qHTS assay for small molecule disruptors of the mitochondrial membrane potential - 1 hr assay (AID 651754; calls by dose curve; further: nearly all actives have a fitted effect of over 35% in size)
# In short: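 Loss of mitochondrial potential shifts the cationic dye from red mitochondrial aggregates to green cytoplasmic monomers. Cells (HepG2) are treated with compound for 1 hr before a 30 min dye incubation at 37C.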
# [6] = target: Tumor necrosis factor (Homo sapiens) (UniProt P01375); assay: qHTS assay to identify small molecules that stimulate Tumor Necrosis Factor-alpha (TNF-alpha) secretion (AID 651757; active means well fitted curve in the direction sought with a large enough effect in the signal ratio; the % refers to the signal ratio)
# Chain of Tumor necrosis factor (Homo sapiens) (P01375 whole entry, looked up): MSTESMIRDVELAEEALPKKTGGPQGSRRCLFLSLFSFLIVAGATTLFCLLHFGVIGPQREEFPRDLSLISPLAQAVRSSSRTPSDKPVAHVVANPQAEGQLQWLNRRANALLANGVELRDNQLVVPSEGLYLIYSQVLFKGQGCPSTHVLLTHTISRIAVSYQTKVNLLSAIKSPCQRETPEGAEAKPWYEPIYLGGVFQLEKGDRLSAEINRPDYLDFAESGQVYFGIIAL
# In short: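 Human monocytic THP-1 cells are plated, treated with compound and held at 37 C for 17 hrs. Labeled anti-TNF-alpha antibody mixture is then added; after 3 hr at room temperature, TR-FRET signal reports secreted TNF-alpha.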
# [7] = S16 Schwann cell PMP22 intronic element beta-lactamase assay (AID 624044; calls by dose curve; further: nearly all actives have a fitted effect of over 15% in size)
# In short: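 Beta-lactamase reporter under a PMP22 intronic regulatory element in stable S16 rat Schwann cells; 24 h compound exposure. 460 nm blue signal normalized between DMSO (0%) and potassium clavulanate, with 535 nm FRET tracking viability; curves classed by r2 and response.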
# [8] = S16 Schwann cell PMP22 intronic element firefly luciferase assay (AID 624032); further: nearly all actives have a fitted effect of over 30% in size
# In short: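 Rat S16 Schwann cells stably carrying a PMP22 intronic element-driven Fluc reporter were seeded overnight, then exposed to compounds for 24 h at 37 °C. Luminescence was normalized to PTC124 (positive control) and DMSO (0% activity).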
# [9] = Cytotoxicity counterscreen for NFkB agonists and antagonists (AID 624476)
# [10] = qHTS Assay for Identification of Small Molecule Antagonists for NFkB Signaling Pathway. (AID 624479; calls by dose curve;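 further: pathway stimulated with TNF alpha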; further: potency means the concentration at half of the fitted maximal effect)
# [11] = Cell Proliferation Assay against the TMD8 Cell Line (AID 651645); conditions: TMD8 DLBCL cell line proliferation/viability; at 46.1 µM (top of the series) unless noted;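 further: cells exposed to compound for 48 h before reading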
# In short: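 Cell viability of the ABC DLBCL line TMD8 is measured by CellTiter-Glo luminescence following a 48-hour incubation with compound. Percent activity uses DMSO as 100% and 9.2 uM bortezomib (final) as 0%.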
# [12] = Cell Proliferation Assay against the TMD8 Cell Line (Caspase readout at 16 hrs) (AID 651712)
# In short: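 16 h, 37 °C, TMD8 (500 cells/well), RPMI/5% FBS no phenol red; Caspase-Glo 3/7, 15 min RT, luminescence; %act: DMSO 0, bortezomib 9.2 uM final 100.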
# [13] = Cell Proliferation Assay against the TMD8 Cell Line (Caspase readout at 8 hrs) (AID 651713)
# In short: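 Caspase 3/7 activation in ABC DLBCL TMD8 cells is measured by luminescence after an 8 h compound exposure at 37C. Relative light units are scaled between DMSO (0%) and 9.2 uM final bortezomib (100%).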
# [14] = qHTS Assay for Identification of Small Molecule Agonists for NFkB Signaling Pathway. (AID 624478);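 further: compounds tested together with TNF alpha at its EC50 of 10 pM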
# In short: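 Activators were sought in reporter cells stimulated at the TNF alpha EC50 (10 pM final). Compound and cytokine were co-incubated 5 hours at 37 C before beta-lactamase substrate detection by dual-emission fluorescence.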
structure (smiles),measurement,setting,value
CC1=C(/C=C/C(C)=C/C=C/C(C)=C/CO)C(C)(C)CCC1,Potency,[1],inactive
same,Potency,[2],inactive
same,activation,[3],-4.27% (inactive) and -5.83% (inactive)
same,activation,[4],-0.416% (inactive) and -2.98% (inactive)
same,outcome,[5],inactive
same,outcome,[6],inactive
O=C(COc1ccc(Cl)cc1)OCCNC12CC3CC(CC(C3)C1)C2,Potency,[1],inactive
same,Potency,[2],inactive
same,Potency,[7],inactive
Oc1cc(O)c2c(c1)OC(c1ccc(O)c(O)c1)C(O)C2 (stereo not drawn),Potency,[1],inactive
same,Potency,[2],inactive
same,Potency,[8],inactive
same,Potency,[7],inactive
CCC1(Cc2ccc(N)cc2)CCC(=O)NC1=O (stereo not drawn),Potency,[9],inactive
same,Potency,[10],inactive
same,viability (% of control),[11],97.8% [at 92.2 µM]
same,Potency,[12],inactive
same,Potency,[13],inactive
O=C(O)CC/C=C\CC[C@H]1[C@@H](N2CCCCC2)[C@@H](O)C[C@@H]1OCc1ccc(-c2ccccc2)cc1,Potency,[9],inactive
same,outcome,[14],inactive
same,Potency,[10],inactive
same,viability (% of control),[11],104%
same,Potency,[12],inactive
same,Potency,[13],inactive
COCC(=O)Nc1cc(Sc2ccccc2)ccc1N=C(NC(=O)OC)NC(=O)OC,Potency,[1],inactive
same,Potency,[8],inactive
same,Potency,[7],inactive
CC1(C)S[C@@H]2[C@H](NC(=O)[C@@H](NC(=O)N3CCNC3=O)c3ccccc3)C(=O)N2[C@H]1C(=O)O,Potency,[1],inactive
same,Potency,[2],inactive
same,Potency,[8],inactive
same,Potency,[7],inactive
CCC(=O)NCCC1CCc2ccc3c(c21)CCO3 (stereo not drawn),Potency,[1],inactive
same,Potency,[2],inactive
same,Potency,[7],inactive
COC(=O)C1=C(C)NC(C)=C(C(=O)OCCCN2CCC(c3ccccc3)(c3ccccc3)CC2)[C@H]1c1cccc([N+](=O)[O-])c1,outcome,[14],inactive
same,Potency,[10],23.7 µM (active)
same,viability (% of control),[11],2.99%
Clc1cc(Cl)c(OCC#CI)cc1Cl,Potency,[2],25.6 µM (active)
O=C(O)CN(CCN(CC(=O)O)CC(=O)O)CC(=O)O,Potency,[1],inactive
same,Potency,[2],inactive
same,Potency,[8],inactive
same,Potency,[7],inactive
same,activation,[3],-1.95% (inactive) and 0.161% (inactive)
